# According to PubChem BioAssay (NCI):
# The panel holds about 79,000 compounds, 15% with a hit somewhere; the sample as a whole holds those more often. Values without a mark were called inactive. Calls of active or inactive are those of the source. No stated cut-off is given here; in the data, active means growth inhibition above about 70%; inactive means the rest.
# Experiments:
# [1] = NCI Yeast Anticancer Drug Screen. Data for the rad50 strain (AID 155);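 further: 0% = growth of vehicle-only cultures of the same strain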; details: S. cerevisiae rad50 strain growth inhibition, active compounds read high
# In short: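 Compounds were tested on a yeast strain with an engineered DNA damage repair alteration; the reported value is growth inhibition normalised to vehicle treatment.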
# [2] = NCI Yeast Anticancer Drug Screen. Data for the mec2-1 strain (AID 157); details: S. cerevisiae mec2-1 strain, active compounds read high
# In short: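 Test agents were screened against the mec2-1 yeast strain, with defined DNA repair or cell cycle alteration. Growth was scored as inhibition against vehicle-only controls.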
# [3] = NCI Yeast Anticancer Drug Screen. Data for the sgs1 mgt1 strain (AID 161);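 further: 0% = growth of cultures given vehicle only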; details: S. cerevisiae sgs1 mgt1 strain, active compounds read high
# In short: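 Read-out: growth inhibition vs vehicle controls. Cells: mutant yeast strain deficient in DNA damage repair.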
# [4] = NCI Yeast Anticancer Drug Screen. Data for the cln2 rad14 strain (AID 165);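 further: 0% = growth equal to vehicle treated cultures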; details: S. cerevisiae cln2 rad14 strain, active compounds read high
# In short: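 Growth of compound-exposed yeast (cln2 rad14 genotype) measured and expressed as inhibition relative to vehicle.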
# [5] = NCI Yeast Anticancer Drug Screen. Data for the bub3 strain (AID 167); details: S. cerevisiae bub3 mutant strain, active compounds read high
# In short: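 Growth of a checkpoint-deficient yeast mutant is measured after compound exposure. Values represent inhibition relative to vehicle.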
# [6] = NCI Yeast Anticancer Drug Screen. Data for the mlh1 rad18 strain (AID 175); details: S. cerevisiae mlh1 rad18 strain growth inhibition, active compounds read high
# In short: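 In this whole-cell yeast screen, a strain with altered DNA damage repair is challenged with compound, and its growth is measured against matched vehicle-treated controls.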
# [7] = at 5.0 µM (retest, dose inferred, filed as 0.5)
# [8] = at 50.0 µM (retest, dose inferred, filed as 5.0)
SMILES,"growth inhibition [1, 7] [%]","growth inhibition [1, 8]",growth inhibition ([1]; at 50.0 µM),"growth inhibition [2, 7] [%]","growth inhibition [2, 8]",growth inhibition ([2]; at 50.0 µM),"growth inhibition [3, 7] [%]","growth inhibition [3, 8]",growth inhibition ([3]; at 50.0 µM),"growth inhibition [4, 7] [%]","growth inhibition [4, 8]",growth inhibition ([4]; at 50.0 µM),"growth inhibition [5, 7]","growth inhibition [5, 8]",growth inhibition ([5]; at 50.0 µM),"growth inhibition [6, 7] [%]","growth inhibition [6, 8]",growth inhibition ([6]; at 50.0 µM)
CCCC(O)[C@@]1(CC)CC(C)C(O)(C2(C)C[C@H](C)[C@@H](C(CC)C(=O)C(C)[C@@H](O)[C@H](C)C3OC(O)(C(CC)C(=O)O)[C@@H](C)C(O)C3CC)O2)O1 (stereo not given in full),-9,-13%,14.7%,-27,-13%,23.1%,-9,-6%,23.3%,0,28%,29.3%,-10%,-14%,25.9%,-10,-8%,85.9% (active)
CCOC(=O)c1ccc(O)c(OC)c1,-2,10%,2%,7,3%,1.5%,3,2%,-18.6%,-5,5%,-13.8%,61%,93% (active),90.2% (active),-3,0%,-7.1%
N#C/C(=C/c1ccccc1B(O)O)C(=O)O,-151,-5%,71.4% (active),-49,-36%,17%,-61,-40%,31.3%,-62,-58%,13.1%,-77%,-96%,-8.9%,-140,-65%,65.8%
CC/C(=N\O)c1ccc2cc(Br)c3ccccc3c2c1,5,89% (active),98.7% (active),-2,89% (active),98.9% (active),10,88% (active),98.7% (active),-10,84% (active),96.8% (active),-4%,87% (active),98.8% (active),5,88% (active),98.6% (active)
CN(C)C(=O)c1ccccc1SC(=S)NCc1ccccc1,0,99% (active),98.1% (active),-2,99% (active),91.3% (active),2,93% (active),95.8% (active),-3,99% (active),95.3% (active),-7%,99% (active),88.2% (active),-3,98% (active),96.6% (active)
N#CNc1nc(N)c(-c2ccc(Cl)cc2)c(C(=O)Nc2ccc(Cl)c(Cl)c2)n1,-1,1%,-5.15%,-3,-2%,14%,-2,4%,-8%,-4,1%,-6.6%,-2%,1%,4.2%,-1,-2%,-22.4%
CC(C)C(=O)c1ccc2ccccc2c1O,-1,1%,21.4%,2,-1%,-9.8%,-13,-8%,4.35%,3,0%,12.2%,5%,6%,0.5%,-1,1%,1.05%
Cc1cc(O)c(/C=N/C(=S)Nc2ccc(S(N)(=O)=O)cc2)c(=O)o1,17,42%,-24.4%,13,32%,4.9%,19,57%,-10.2%,8,39%,-6.55%,31%,56%,1.45%,9,44%,-33.1%
CN(O)C(=S)c1ccccc1,50,87% (active),91.7% (active),43,73% (active),93.3% (active),55,99% (active),92.5% (active),41,99% (active),89.6% (active),95% (active),99% (active),91.8% (active),36,67%,86.7% (active)
NC1=NC(c2ccccc2)CC(c2cc(Cl)cc(Br)c2O)=N1 (stereo not given),0,25%,35.1%,-3,19%,13.4%,-1,42%,10.7%,0,22%,16.2%,-1%,34%,-0.8%,-3,46%,28.9%
